Source: PubChem BioAssay (NCI)
The panel holds about 83,000 compounds, 20% with a hit somewhere; the sample as a whole holds those more often.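 How to read the values: 0–100, growth inhibition (40 = 60% inhibited); 0, no net growth; -100 to 0, cell death (-40 = 40% of starting cells died; -100 = all dead).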 The source made the active and inactive calls. How the source made its calls: active means growth percent below 10; inactive means the rest.

Columns and labels:
Assay in all cases: NCI-60 one-dose screen, 48 h (100 = growth as untreated, 0 = no growth, -100 = all killed)
SK-MEL-2 melanoma = conditions: 10 µM unless noted
EKVX NSCLC = conditions: 10 µM unless noted
SN12C renal = conditions: 10 µM unless noted
UO-31 renal = conditions: 10 µM unless noted
TK-10 renal = conditions: 10 µM unless noted
ACHN renal = conditions: 10 µM unless noted
CAKI-1 renal = conditions: 10 µM unless noted
A498 renal = conditions: 10 µM unless noted
CCRF-CEM leukemia = conditions: 10 µM unless noted
MOLT-4 leukemia = conditions: 10 µM unless noted
SR leukemia = conditions: 10 µM unless noted
RPMI-8226 leukemia = conditions: 10 µM unless noted
OVCAR-8 ovarian = conditions: 10 µM unless noted
OVCAR-5 ovarian = conditions: 10 µM unless noted
OVCAR-4 ovarian = conditions: 10 µM
IGROV1 ovarian = conditions: 10 µM unless noted
OVCAR-3 ovarian = conditions: 10 µM unless noted
HS 578T breast = conditions: 10 µM unless noted
NCI/ADR-RES ovarian = conditions: 10 µM unless noted

Measured: growth

CCNC(=O)N1CCc2c(Cl)c3c(c(OC)c2[C@@H]1[C@H]1OCc2c1ccc(OC)c2OC)OCCO3
inactive: SK-MEL-2 melanoma 22.8% | EKVX NSCLC 48.7% | SN12C renal 38.1% | UO-31 renal 34.2% | TK-10 renal 47.7% | ACHN renal 31.5% | CAKI-1 renal 24.3% | CCRF-CEM leukemia 12.3% | MOLT-4 leukemia 30.8% | SR leukemia 18.3% | RPMI-8226 leukemia 17.3% | OVCAR-8 ovarian 30.7% | OVCAR-5 ovarian 38.1% | OVCAR-4 ovarian 57.6% | IGROV1 ovarian 29.1% | HS 578T breast 14.5%
active: A498 renal -20.6% | OVCAR-3 ovarian -5.71% | NCI/ADR-RES ovarian 1.11%

C#C[C@]1(O)CC[C@H]2[C@@H]3CC=C4c5nc(Nc6ccccn6)sc5CC[C@]4(C)[C@H]3CC[C@@]21C
inactive: SN12C renal 32.1% | TK-10 renal 12.3% | ACHN renal 21.6% | OVCAR-8 ovarian 27.6% | OVCAR-5 ovarian 30.1% | OVCAR-4 ovarian 16.1% | IGROV1 ovarian 32.7% | OVCAR-3 ovarian 20.8% | NCI/ADR-RES ovarian 22.6%
active: SK-MEL-2 melanoma -29.6% | EKVX NSCLC 2.77% | UO-31 renal -24.4% | CAKI-1 renal -37.6% | A498 renal -49% | CCRF-CEM leukemia 0.227% | MOLT-4 leukemia -11.8% | SR leukemia 8.66% | RPMI-8226 leukemia -45.6% | HS 578T breast -16.8%

CCn1cc(-c2cc(-c3ccc(Cl)cc3)nc(N)n2)c(-c2ccc(Br)cc2)n1
inactive: SK-MEL-2 melanoma 62.7% | EKVX NSCLC 78.1% | SN12C renal 84.5% | UO-31 renal 67.7% | TK-10 renal 80.2% | ACHN renal 46.9% | CAKI-1 renal 51.8% | A498 renal 92% | CCRF-CEM leukemia 82.9% | MOLT-4 leukemia 83.4% | SR leukemia 69.7% | RPMI-8226 leukemia 66.2% | OVCAR-8 ovarian 84.9% | OVCAR-5 ovarian 68.7% | OVCAR-4 ovarian 82.2% | IGROV1 ovarian 68.1% | OVCAR-3 ovarian 88.5% | HS 578T breast 96.7% | NCI/ADR-RES ovarian 80.3%

COc1ccc(/C=C2\N=C(Nc3ccccc3)N(NC(=O)c3ccccn3)C2=O)cc1
inactive: SK-MEL-2 melanoma 102% | EKVX NSCLC 91.5% | SN12C renal 94.7% | UO-31 renal 72.3% | TK-10 renal 127% | ACHN renal 99.4% | CAKI-1 renal 87.5% | A498 renal 81.5% | CCRF-CEM leukemia 99.2% | MOLT-4 leukemia 76.7% | SR leukemia 95.2% | RPMI-8226 leukemia 88.2% | OVCAR-8 ovarian 100% | OVCAR-5 ovarian 122% | OVCAR-4 ovarian 90% | IGROV1 ovarian 95.7% | OVCAR-3 ovarian 105% | HS 578T breast 95.3% | NCI/ADR-RES ovarian 97%

N=C(N)c1ccc(-c2ccc(-c3ccc(-c4cccs4)s3)s2)cc1F
active: A498 renal 0.519%
inactive: SK-MEL-2 melanoma 114% | EKVX NSCLC 98.8% | SN12C renal 92.7% | UO-31 renal 76.5% | TK-10 renal 122% | ACHN renal 101% | CAKI-1 renal 93.6% | CCRF-CEM leukemia 26.8% | MOLT-4 leukemia 91% | SR leukemia 18.6% | RPMI-8226 leukemia 49.4% | OVCAR-8 ovarian 102% | OVCAR-5 ovarian 75.8% | OVCAR-4 ovarian 90.5% | IGROV1 ovarian 93.5% | OVCAR-3 ovarian 91.4% | HS 578T breast 101% | NCI/ADR-RES ovarian 102%

CC(C)(C)OC(=O)N1C=C/C(=C\Cn2cc(-c3ccccc3)nn2)CC1
inactive: SK-MEL-2 melanoma 64% | EKVX NSCLC 79.8% | SN12C renal 73.7% | UO-31 renal 54.6% | TK-10 renal 98.6% | ACHN renal 68.7% | CAKI-1 renal 67% | A498 renal 54.2% | MOLT-4 leukemia 65.2% | SR leukemia 57.9% | RPMI-8226 leukemia 62.9% | OVCAR-8 ovarian 74.9% | OVCAR-5 ovarian 104% | OVCAR-4 ovarian 18% | IGROV1 ovarian 82.7% | OVCAR-3 ovarian 86.6% | HS 578T breast 84.1% | NCI/ADR-RES ovarian 76.9%
active: CCRF-CEM leukemia 2.78%

CC(C)CSc1ncnc2nc[nH]c12
inactive: SK-MEL-2 melanoma 107% | EKVX NSCLC 95.3% | SN12C renal 94.7% | UO-31 renal 93.9% | TK-10 renal 82.4% | ACHN renal 90.3% | CAKI-1 renal 98.6% | A498 renal 87.5% | CCRF-CEM leukemia 86.8% | MOLT-4 leukemia 128% | SR leukemia 119% | RPMI-8226 leukemia 71.4% | OVCAR-8 ovarian 104% | OVCAR-5 ovarian 86.6% | OVCAR-4 ovarian 100% | IGROV1 ovarian 67.1% | OVCAR-3 ovarian 103% | HS 578T breast 116% | NCI/ADR-RES ovarian 100%

CC(C)(C)c1cc(C(=O)N2CCC(C(=O)NCCN)CC2)cc(C(C)(C)C)c1
inactive: SK-MEL-2 melanoma 97.4% | EKVX NSCLC 84.7% | SN12C renal 89.5% | UO-31 renal 93.3% | TK-10 renal 98.4% | ACHN renal 108% | CAKI-1 renal 80.7% | A498 renal 56.6% | CCRF-CEM leukemia 94.8% | MOLT-4 leukemia 98.5% | SR leukemia 98.4% | RPMI-8226 leukemia 94.4% | OVCAR-8 ovarian 99% | OVCAR-5 ovarian 98.9% | OVCAR-4 ovarian 105% | IGROV1 ovarian 95.6% | OVCAR-3 ovarian 104% | HS 578T breast 92% | NCI/ADR-RES ovarian 104%

CCOC(=O)c1nn(C2CCCCO2)c2ccc(NC(=O)Cn3nnc4ccccc43)cc12 (stereo unspecified)
inactive: SK-MEL-2 melanoma 113% | EKVX NSCLC 98.1% | SN12C renal 97.6% | UO-31 renal 82.6% | TK-10 renal 117% | ACHN renal 98.6% | CAKI-1 renal 97.6% | A498 renal 85.8% | CCRF-CEM leukemia 117% | MOLT-4 leukemia 95.9% | SR leukemia 97.6% | RPMI-8226 leukemia 107% | OVCAR-8 ovarian 101% | OVCAR-5 ovarian 97.7% | OVCAR-4 ovarian 104% | IGROV1 ovarian 103% | OVCAR-3 ovarian 110% | HS 578T breast 99.4% | NCI/ADR-RES ovarian 104%

CCN(CC)c1ccc2cc(NC(=O)OCCNC(=O)CCNC(=O)[C@H](CC(C)C)NC(=O)C(C)(C)NC(=O)C(C)(C)NC(=O)[C@H](CC(C)C)NC(=O)CCNC(=O)C(C)(C)NC(=O)[C@H](CC(C)C)NC(=O)CCNC(=O)[C@@](C)(CC)NC(=O)[C@H](C)NC(=O)CCNC(=O)C(C)(C)NC(=O)[C@H](C)NC(=O)[C@@H]3CCCN3C(=O)[C@@](C)(CC)NC(=O)[C@H](Cc3ccccc3)NC(=O)C3CCCN3C(=O)C(C)(C)NC(=O)C3CCCN3C(=O)C(C)(C)NC(C)=O)c(=O)oc2c1 (stereo partly specified)
active: SK-MEL-2 melanoma -80.4% | EKVX NSCLC -100% | SN12C renal -74.6% | UO-31 renal -80.5% | TK-10 renal -93.3% | ACHN renal -85.4% | CAKI-1 renal -92.4% | A498 renal -98.5% | CCRF-CEM leukemia -63.5% | MOLT-4 leukemia -62% | SR leukemia -52.9% | RPMI-8226 leukemia -60.4% | OVCAR-8 ovarian -74.8% | OVCAR-5 ovarian -87.7% | OVCAR-4 ovarian -94.9% | IGROV1 ovarian -69.3% | OVCAR-3 ovarian -100% | HS 578T breast -60.1% | NCI/ADR-RES ovarian -93.5%

Fc1cc2[nH]ncc2c2c3c(c(-c4cn[nH]c4C(F)(F)F)nc12)C1CCC3C1 (stereo unspecified)
inactive: EKVX NSCLC 28.2% | CCRF-CEM leukemia 11.5% | OVCAR-8 ovarian 10.2% | OVCAR-4 ovarian 35% | OVCAR-3 ovarian 10.6% | NCI/ADR-RES ovarian 55.7%
active: SK-MEL-2 melanoma -32.6% | SN12C renal 6.09% | UO-31 renal -44.2% | TK-10 renal -11.2% | ACHN renal -0.693% | CAKI-1 renal -5.2% | A498 renal -80.2% | MOLT-4 leukemia 6.06% | SR leukemia 5.5% | RPMI-8226 leukemia 7.73% | OVCAR-5 ovarian -7.74% | IGROV1 ovarian -13% | HS 578T breast -10.8%

CC(C)(C)c1cc(C(=O)Nc2cc3ccccc3cc2C(=O)NCCN)cc(C(C)(C)C)c1
active: SK-MEL-2 melanoma -48.8% | EKVX NSCLC -72.9% | SN12C renal -64.8% | UO-31 renal -85.6% | TK-10 renal -85.9% | ACHN renal -92.3% | CAKI-1 renal -84.4% | A498 renal -90.7% | CCRF-CEM leukemia -49.6% | MOLT-4 leukemia -38.6% | SR leukemia -58.9% | RPMI-8226 leukemia -47.8% | OVCAR-8 ovarian -37.1% | OVCAR-5 ovarian -58.4% | OVCAR-4 ovarian -81.6% | IGROV1 ovarian -55% | OVCAR-3 ovarian -96% | HS 578T breast -36.6% | NCI/ADR-RES ovarian -62.3%

C[n+]1c2ccccc2nc2c(N)cc(N)cc21
inactive: SK-MEL-2 melanoma 121% | EKVX NSCLC 65.9% | UO-31 renal 78.3% | TK-10 renal 126% | ACHN renal 96.7% | CAKI-1 renal 111% | A498 renal 121% | CCRF-CEM leukemia 58.8% | MOLT-4 leukemia 34.8% | SR leukemia 38.3% | RPMI-8226 leukemia 80.2% | OVCAR-8 ovarian 41.6% | OVCAR-5 ovarian 101% | OVCAR-4 ovarian 72.5% | IGROV1 ovarian 70.1% | OVCAR-3 ovarian 15.2% | HS 578T breast 55.5% | NCI/ADR-RES ovarian 92.9%
active: SN12C renal 5.51%

Cn1cc(-c2nnc(-c3cn(C)c4ncc(Br)cc34)o2)c2ccccc21
inactive: SK-MEL-2 melanoma 99.1% | EKVX NSCLC 74.1% | SN12C renal 88.2% | UO-31 renal 61.4% | TK-10 renal 114% | ACHN renal 81.4% | CAKI-1 renal 45% | A498 renal 86.4% | CCRF-CEM leukemia 102% | MOLT-4 leukemia 93.6% | SR leukemia 52.7% | RPMI-8226 leukemia 88.5% | OVCAR-8 ovarian 93.4% | OVCAR-5 ovarian 93.4% | OVCAR-4 ovarian 90.3% | IGROV1 ovarian 65.8% | OVCAR-3 ovarian 88.2% | HS 578T breast 89.6% | NCI/ADR-RES ovarian 68.9%
